This is a sample that favours compounds with a hit; in the whole collection about 4.7% have one here.
ADAM10 inh: human ADAM10 inhibitors, primary screen, biochemical, QFRET, HTS | Disintegrin and metalloproteinase domain-containing protein 10 (Homo sapiens), O14672 | recombinant ADAM10, EDANS/DABCYL FRET peptide cleavage, 3 h | inhibition, % at 7 µM | 370,000 compounds, 0.62% hits | AID 720582, 2013;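 active = inhibition above a per-campaign cutoff equal to the mean of compounds falling between control-based bounds plus 3 SD, cut at about 20% in these data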;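 also: 0% = DMSO wells while the 100% control is not disclosed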
rCAG RNA binder: binders of r(CAG) RNA repeats, primary screen, biochemical, fluorescence; r(CAG) RNA repeat, TO-PRO-1 dye displacement fluorescence; inhibition, % at 3 µM; 370,000 compounds, 1.3% hits;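 active = inhibition above the plate cutoff, the mean of all test compounds on that plate plus 3 SD, cut at about 35% in these data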;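 also: 0% = DMSO alone and 100% = 100 µM mitoxantrone as full dye displacement; higher means more dye released from RNA so lower well fluorescence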
proKLK7 act: proKLK7 zymogen activators, primary screen, biochemical, fluorescence intensity. Kallikrein-7 (Homo sapiens), P49862. purified proKLK7, EDANS-DABCYL substrate fluorescence; 100% is mature enzyme control, 0% vehicle. activation, % at 7 µM. 370,000 compounds, 0.9% hits;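 active = activation above the mean of all tested compounds plus 3 SD, computed per campaign excluding outliers beyond control limits, cut at about 13% in these data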
Pemphigus Ab inh: inhibitors of pemphigus antibody binding to DSG3, primary screen, biochemical, bead-based, flow cytometry, scFv-GFP; binding (percent of control), % at 10 µM; AID 588358, 2011; 310,000 compounds, 0.48% hits; DSG3-coupled beads, scFv-anti-DSG3-GFP binding; active compounds read low;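 active = binding more than 3 SD below its plate's average and above zero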;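 also: hits lower antibody fragment binding to DSG3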
MPTP inh: mitochondrial permeability transition pore inhibitors, primary screen, biochemical, isolated mouse mitochondria, absorbance | Ca2+ swelling absorbance, 30 min | inhibition, % at 10 µM | 360,000 compounds, 1.4% hits;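 active = inhibition of 50% or more, scaled per plate between neutral and stimulator controls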;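 also: 0% = DMSO wells given calcium and 100% = 1 mM EGTA wells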
ADAM17 inh: ADAM17 inhibitors, primary screen, biochemical, QFRET; Disintegrin and metalloproteinase domain-containing protein 17 (Homo sapiens), P78536; recombinant ADAM17, EDANS/DABCYL FRET peptide cleavage; inhibition, % at 6.95 µM; 370,000 compounds, 0.83% hits; AID 720648, 2013;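 active = inhibition above the mean of compounds lying between control limits plus 3 SD, set per campaign, cut at about 8.5% in these data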;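 also: 0% = DMSO-only wells as the low control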
MPTP counter: fluorescence retest of MPTP screen hits in isolated mitochondria, single concentration; shares compounds with MPTP inh; membrane potential, Rhodamine 123 fluorescence; inhibition, % at 10 µM; 5,000 compounds, 78% hits; AID 624504, 2012; in the data active = inhibition above about 22%;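 also: 0% = DMSO vehicle and 100% = positive control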
MPTP swell DR: mitochondrial permeability transition pore inhibitors, dose response, biochemical, absorbance, uHTS hits; shares compounds with MPTP inh; isolated mitochondria swelling; IC50, µM; 780 compounds, 58% hits; AID 651561, 2012; in the data active = IC50 below about 20 µM
MPTP cs DR: fluorescent counter-screen in isolated mitochondria, dose response, counter-screen for MPTP inhibitor project, biochemical, fluorescence, uHTS hits; shares compounds with MPTP inh; isolated mitochondria counterscreen, fluorescence read-out; IC50, µM; 780 compounds, 49% hits; in the data active = IC50 below about 80 µM
* marks the source's active call; other numbers are inactive results; i = inactive; . = no result shown.

SMILES | ADAM10 inh | rCAG RNA binder | proKLK7 act | Pemphigus Ab inh | MPTP inh | ADAM17 inh | MPTP counter | others
COC(=O)[C@@H]1N=C(c2ccc(OC)cc2)O[C@]12C(=O)N(C)c1ccc(Cl)cc12 | -7 | 2 | 0 | . | -2 | -5 | .
Cc1ccc(-c2cc(-c3ccccc3)cc(-c3ccccc3)[n+]2-c2ccccc2)cc1 | -74 | 7 | 1 | 102 | 11 | -25 | .
Cc1ccc(-n2c(=O)[nH]c3ccccc3c2=O)cc1[N+](=O)[O-] | . | . | . | . | 0 | . | .
Oc1cc(Cl)c(Cl)c(Cl)c1 | 4 | 1 | -1 | 102 | 95* | -3 | 87*
Clc1cccc(N2CCNCC2)c1Cl | -5 | 0 | 0 | 101 | -4 | -5 | .
c1ccc2c(c1)CN(Cc1ccc3c(c1)OCO3)Cc1cnnn1-2 | -3 | 1 | 0 | 106 | -2 | 4 | .
CCOC(=O)C1(CCOc2ccccc2)CCN(Cc2ccc(C)s2)CC1 | -10 | -11 | 0 | 99 | 65* | -5 | 82*
Fc1ccc(C(OCCN2CCCC2)c2ccc(F)cc2)cc1 | -2 | 0 | -1 | 72 | -1 | -1 | .
Cc1cc(N2CCNC[C@H]2C)ccc1N1CCN[C@H](C)C1 | -2 | 5 | 0 | . | . | 4 | .
CN(C)CCOc1ccc(/C(=C(/CCCl)c2ccccc2)c2ccccc2)cc1 | 11 | 1 | -1 | 113 | 106* | 3 | -16 | MPTP swell DR=6.7*;MPTP cs DR=41*
COc1ccc(NC(=S)NC(NC(=O)CF)C(Cl)(Cl)Cl)cc1[N+](=O)[O-] (configuration not stated) | -6 | 12 | 0 | 104 | -3 | -3 | .
CN1C(=O)C(=CN2CCN(C(=O)c3ccco3)CC2)C(=O)N(C)C1=S | -3 | 0 | 2 | 91 | -2 | -1 | .
CC(NCc1cccc(Cl)c1Cl)C(O)c1ccccc1 (configuration not stated) | -3 | -8 | 0 | 111 | 72* | -1 | -3 | MPTP swell DR=>100;MPTP cs DR=>80
O=C(C(=O)N1CCOCC1)c1cn(CCCOc2ccccc2)c2ccccc12 | -7 | -5 | 0 | 111 | 2 | -2 | .
CCc1ccc(CN2CCN(Cc3ccc(SC)cc3)CC2)cc1 | -6 | -11 | 0 | 100 | 56* | -1 | -7 | MPTP swell DR=i;MPTP cs DR=45*
CN(C)CCOC(=O)c1cn(Cc2ccccc2)c2ccccc12 | 5 | -6 | 1 | . | 59* | -1 | -8 | MPTP swell DR=18*;MPTP cs DR=>80
O=C1N(c2ccc(Cl)cc2)C(c2cccnc2)N2CCCN12 (configuration not stated) | 0 | 0 | 0 | 103 | 67* | -1 | 104*
CC(C)CCNC(=O)c1cc(C(=O)c2cc(F)ccc2O)cn(CCC(C)C)c1=O | -14 | -2 | 0 | 100 | 53* | 0 | -2 | MPTP swell DR=i;MPTP cs DR=5.9*
CN1[C@@H]2CC[C@H]1CC(OC1c3ccccc3CCc3ccccc31)C2 (some centres not stated) | -2 | 9 | 0 | 110 | 97* | -6 | 1 | MPTP swell DR=7.8*;MPTP cs DR=>80
COc1ccc2c(c1)[C@@]13CCC=C[C@H]1[C@@H](C2)NCC3 | -2 | 8 | 0 | 110 | 55* | -3 | -6 | MPTP swell DR=i;MPTP cs DR=>80
c1ccc(N2[C@@H]3CC[C@H]2c2ccncc2C3)cc1 | -4 | 0 | 0 | . | -2 | -4 | .
C/C(=N\NC(N)=S)C1=CCC2C3CC[C@H]4CC(O)CC[C@]4(C)C3CC[C@]12C (some centres not stated) | -3 | 2 | 0 | 100 | 65* | -2 | 14 | MPTP swell DR=18*;MPTP cs DR=22*
O=C(Nc1cccc(Cl)c1)OC1CN2CCC1CC2 (configuration not stated) | 14 | 10 | 0 | 108 | 92* | 8 | 88*
c1ccc(-c2cc(-c3ccccc3)[n+](-c3ccccc3)c(-c3ccccc3)c2)cc1 | -1 | 8 | 1 | 97 | 64* | -2 | 89*
CCC(=NCc1ccc2c(c1)OCO2)c1c(O)n(C2CCCCC2)c(=O)[nH]c1=O | 6 | -1 | 0 | . | 78* | 5 | 68*
SMILES | ADAM10 inh | rCAG RNA binder | proKLK7 act | Pemphigus Ab inh | MPTP inh | ADAM17 inh | MPTP counter | others
CCc1nn2c(=O)c(F)c(N3CCNCC3)nc2s1 | 7 | 2 | 1 | . | -3 | 3 | .
O=C1NC(=O)C(=Cc2ccc(-c3ccccc3[N+](=O)[O-])o2)C(=O)N1 | -11 | 1 | 1 | 103 | 51* | -6 | 47*
COC(=O)C1=Nc2ccccc2/C1=C\c1c(O)n(-c2cc(OC)ccc2OC)c(=O)[nH]c1=O | -31 | 12 | 2 | 96 | 58* | -12 | -3 | MPTP swell DR=i;MPTP cs DR=>80
O=C1NC(=S)SC1=Cc1ccc(N(CCCl)CCCl)cc1 | -5 | 23 | 0 | 97 | 53* | 1 | 67*
c1ccc2c(CNC3CCCCCC3)c[nH]c2c1 | 4 | 5 | 0 | 103 | 71* | -4 | -6 | MPTP swell DR=8.7*;MPTP cs DR=73*
c1ccc2c(CN3CCCCCC3)c[nH]c2c1 | 1 | 2 | 0 | 104 | 0 | -2 | .
Cc1c(NS(=O)(=O)c2ccccc2)ccc([N+](=O)[O-])c1Cl | -16 | 15 | 0 | 94 | 98* | 5 | 90*
O=C(CF)NC(NC(=S)Nc1cccc([N+](=O)[O-])c1)C(Cl)(Cl)Cl (configuration not stated) | 3 | 5 | -1 | 93 | 79* | 0 | 92*
O=C(NC1CN2CCC1CC2)c1ccc(Cl)cc1 (configuration not stated) | -8 | 0 | 0 | . | . | -3 | .
CCOC(=O)C1(CCc2ccccc2)CCN(Cc2ccc3c(c2)OCCO3)CC1 | -1 | -8 | 1 | 105 | 28 | -4 | .
CCOC(=O)CNC(=O)N1Cc2ccccc2-n2nncc2C1 | -2 | 1 | 0 | 104 | 0 | -7 | .
Cc1[nH]n(-c2ccccc2)c(=O)c1C(c1ccc([N+](=O)[O-])cc1)c1c(C)[nH]n(-c2ccccc2)c1=O | . | . | . | 97 | 96* | . | 76*
C[C@H]1CNCCN1c1ccc(N2CC[C@H](O)C2)c(C#N)c1 | -56 | 2 | 1 | . | . | -15 | .
CCCCCSc1cc(O)c(C(CNC)C(C)C)cc1OC (configuration not stated) | -3 | 5 | 0 | 100 | 15 | 1 | .
COc1cc(CCN)c(OC)cc1C | -9 | 0 | 0 | . | . | 0 | .
Nc1c2c(nc3sc4c(c13)CCCCC4)CCCC2 | -3 | 10 | 0 | 100 | 88* | -2 | 80*

High-throughput results: PubChem, several laboratories
